High-throughput results from PubChem.
A selection: hits, their analogues and other compounds. The true share with any hit is near 11%.
RORgamma inh = ROR gamma (mouse) transcription inhibition; P51450; Drosophila S2 Gal4-RORgamma UAS-luciferase reporter, 20 h; Potency, µM (series often up to 53.6 µM), usual class: inhibitors; 5.4% of 310,000 active; note: nearly all actives have a fitted effect of over 60% in size
Target sequence (P51450 whole entry, looked up, the tested form may be a part): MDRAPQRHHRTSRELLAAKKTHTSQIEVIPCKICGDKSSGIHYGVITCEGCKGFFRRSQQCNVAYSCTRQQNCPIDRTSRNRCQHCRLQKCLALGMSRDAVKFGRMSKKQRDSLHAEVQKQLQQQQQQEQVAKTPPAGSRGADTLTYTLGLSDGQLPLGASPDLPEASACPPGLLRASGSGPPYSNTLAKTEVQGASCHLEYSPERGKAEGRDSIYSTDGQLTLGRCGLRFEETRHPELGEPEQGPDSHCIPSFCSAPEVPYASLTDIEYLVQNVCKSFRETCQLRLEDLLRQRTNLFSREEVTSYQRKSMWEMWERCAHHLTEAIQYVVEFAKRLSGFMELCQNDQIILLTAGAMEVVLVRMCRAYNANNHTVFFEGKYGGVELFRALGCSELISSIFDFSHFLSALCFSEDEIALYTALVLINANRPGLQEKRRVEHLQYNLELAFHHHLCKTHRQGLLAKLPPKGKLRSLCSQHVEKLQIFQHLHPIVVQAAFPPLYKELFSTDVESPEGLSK
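A Gal4/UAS one-hybrid system in insect cells: metallothionein-promoter Gal4–ROR gamma fusion plus Photinus luciferase reporter. Copper sulfate 700 uM final, 20 hr ambient incubation, luminescent detection after 10 min with reagent.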
IL-1B inflam inh = inhibitors of inflammasome signaling (IL-1 beta secretion) | AID 743279 | 4.7% of 360,000 active | THP-1 LPS/ATP IL-1B secretion, AlphaLISA, 16 h; hits give low values | activity change, % at 57.5 µM; in the data active = activity change below about -50%; inconclusive = mostly about -30% to -49%
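Secreted IL-1B measured by AlphaLISA bead assay after 16 h compound exposure of THP-1 cells; compounds (final up to 57.5 uM) added 1 h before LPS (250 ng/mL) and ATP (1.25 mM) stimulation; lower signal means less secretion.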
MCF10A rerep = DNA re-replication induction in MCF 10a cells; MCF 10A DNA re-replication, Hoechst nuclear intensity, 48 h; Potency, µM (highest dose often 46.1 µM), actives largely listed as activators; 2.9% of 350,000 active; note: nearly all actives have a fitted effect of over 50% in size
SW480 rerep = induces DNA re-replication in SW480 colon adenocarcinoma cells. SW480 DNA re-replication, Hoechst DNA content imaging, 48 h. 1.8% of 340,000 active. Potency, µM (doses to about 46.1 µM), most hits filed as activators; note: nearly all actives have a fitted effect of over 55% in size
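First, 250 cells per well were seeded. Next, compound or vehicle (23 nL) was pinned in, plates sat 48 hr at 37 C. Finally Hoechst was added for 40 min before fluorescence scanning.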
Gal4-VP16 FLuc = inhibits Gal4-VP16 luciferase reporter, ROR gamma counter-screen. Drosophila S2 Gal4-VP16 UAS-luciferase, luminescence, 20 h. Potency, µM (highest dose often 53.6 µM), actives largely listed as inhibitors. 3.5% of 310,000 active;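 note: Gal4-VP16 expression switched on by copper sulfate through the metallothionein promoter; nearly all actives have a fitted effect of over 50% in size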
A number is an active result; n = inactive; u = inconclusive; x = no result shown; [ ] = another dose, or the depositor's remark. Unless noted, calls come from the whole dose curve; as a rule, active = well fitted curve in the direction sought with a large enough effect; inconclusive = small, poorly fitted or top-dose-only effect, or another doubt; inactive = no such curve, though single readings can be large; an effect the other way counts as inactive or inconclusive.

SMILES	RORgamma inh	IL-1B inflam inh	MCF10A rerep	SW480 rerep	Gal4-VP16 FLuc
COc1ccc(-n2ncc3c(NCC(C)C)ncnc32)cc1	n	n	n	n	n
CN1CCN(c2ccccc2NC(=O)c2ccc(-c3ccccc3[N+](=O)[O-])o2)CC1	n	n	n	u	n
C=CCn1c(=S)[nH]c2sc3c(c2c1=O)CCC3	0.1µM	n	n	n	u
CN(C)c1ccc(N=Nc2ccccc2Br)cc1	8.9µM	n	n	n	u
CN1CC=C2C(C#N)=C(N)C(C#N)(C#N)C(c3cccc(Cl)c3Cl)C2C1 (configuration not stated)	u	-103.2	u	n	n
C/C=C/c1cccc(-c2nc(C(=O)N3CCCCC3)cc3c2[C@H](CCO)N(C(=O)NC(C)C)C3)c1	x	n	x	x	x
CC(C)Cc1ccc(C(C)C(=O)Nc2ccc(O)cc2)cc1 (configuration not stated)	u	n	n	n	17.8µM
Nc1ccc(S(=O)(=O)N2CCOCCOCCOCCOCCOCC2)cc1	n	n	n	n	n
CC1=NC(=O)C(N=Nc2cccc(C(=O)O)c2)N1c1ccccc1 (configuration not stated)	5.62µM	n	n	n	8.91µM
CC1CCC(C(=O)O)NC1c1ccc(C#CCN(C)C)cc1 (configuration not stated)	n[10 µM]	x	x	x	n[10 µM]
COC(=O)C1=C(C)NC(=S)NC1c1ccc(-c2cccc(Cl)c2)o1 (configuration not stated)	14µM	n	u	18µM	u
CC1CCN(CCCCOc2ccccc2[N+](=O)[O-])CC1	n	-61.8	u	u	n
Cc1cccc2cc(CN(Cc3ccccc3)C(=S)NCCCN(C)C)c(=O)[nH]c12	n	-85	n	n	n
O=C(CN(Cc1ccc(F)cc1)C(=O)CCC(=O)Nc1nccs1)NCC1CCCO1 (configuration not stated)	n	n	n	n	n
Cc1ccc(F)cc1NC(=O)Nc1cc(C(C)(C)C)nn1C	n	n	n	n	n
Cc1c(NC(=O)c2cc(-c3ccccc3)nc3ccccc23)c(=O)n(-c2ccccc2)n1C	x	n	u	n	x
C=CCOc1ccc(C2CC(C)=NN2c2ccccc2)cc1 (configuration not stated)	n	n	21µM	u	n
NC(=S)C(c1ccccc1)c1ncc(C(F)(F)F)cc1Cl (configuration not stated)	6.3µM	n	n	n	u
Cc1ccc(O)c(NC(=O)c2cc(-c3cccs3)on2)c1	n	-67	n	n	u
CCOC(=O)C(C(=O)OCC)c1c([N+](=O)[O-])c(=O)n2c3c(cccc13)CCC2	n	n	n	n	n
Cc1nnc(NC(=O)C2CC(=O)N(c3ccc4c(c3)OCCO4)C2)s1 (configuration not stated)	x	n	n	n	x
COc1ccc(N(CC(C)C)S(=O)(=O)c2nnc(NC(=O)CC(C)C)s2)cc1	n	n	n	n	n
O=C1c2cnc3nc(SCc4ccc(Cl)cc4)nn3c2CC2c3ccccc3CCN12 (configuration not stated)	n	n	3.26µM	u	n
COc1ccccc1-c1sc2ccccc2c1-c1ccc2c(c1)OCCO2	x	n	n	n	x
CC(=O)Nc1cccc(NC(=O)Cc2ccc3ccccc3c2)c1	n	n	n	n	n
SMILES	RORgamma inh	IL-1B inflam inh	MCF10A rerep	SW480 rerep	Gal4-VP16 FLuc
O=S(=O)(c1ccccc1)N1CCC[C@@]2(CCN(c3cccc(-c4ccccc4)c3)C2)C1	n	x	x	x	n
Cc1ccc(C)c(N(CC(=O)N/N=C/c2ccc(-c3ccc([N+](=O)[O-])cc3)o2)S(=O)(=O)c2ccccc2)c1	n	n	n	n	n
CC1(C)c2ssc(=S)c2-c2ccccc2N1C(=O)c1ccco1	n	n	n	u	n
CCOc1ccccc1C1C(C#N)=C(N)Oc2cc(N)ccc21 (configuration not stated)	n	n	23µM	u	n
Cc1cc(Cl)c(S(=O)(=O)Nc2ccc3c(c2)OCCO3)cc1OCC(=O)NC1CCCCC1	n	-53	u	n	n
CCN(CC)CCOC(=O)c1ccc(NC(=O)CCCN2C(=O)/C(=C/c3cccs3)SC2=S)cc1	22µM	n	u	u	11µM
COc1ccc2ccc3c(c2c1)N=CC1(O3)N(C)c2ccccc2C1(C)C (configuration not stated)	u	n	u	n	n
COC(=O)C1=C(C)N(C)C(=S)NC1c1ccc(OC)cc1OC (configuration not stated)	16µM	n	n	n	u
O=C(OCC(=O)N1CCC(c2ccccc2)=N1)c1ccc(Cl)s1	x	n	n	n	x
COc1cccc(OC)c1OCc1cc(C2C3CCCC=C3C(C#N)=C(N)C2(C#N)C#N)c(C)cc1C (configuration not stated)	n	n	12.6µM	17.8µM	n
CC1CCCCC1NC(=O)/C(C#N)=C/c1ccc2c(c1)OCCO2 (configuration not stated)	n	-101.7	n	u	n
O=C(c1cc2cc(F)ccc2[nH]1)N1CCC(Cc2ccccc2)CC1	n	n	8.2µM	n	n
CCOC(=O)Cc1nc2ccccc2[nH]1	n	n	5.01µM	2µM	n
COc1cccc2nc3c(C(=O)NCCN(C)C)cccc3cc12	x	-96.6	n	9.2µM	x
Cc1ccc(CC2S/C(=N/c3ccccn3)NC2=O)cc1 (configuration not stated)	2.82µM	n	n	n	3.55µM
CCOc1ccc(-c2[nH]ncc2Oc2ccccc2OC)c(O)c1	16µM	n	n	n	u
C/C(=N\NC(=S)NC(C)C)c1ccccc1	0.562µM	n	n	n	3.55µM
Nc1cc2nn(-c3ccccc3)nc2cc1Cl	n	n	18.4µM	u	n[10 µM]
COc1cc(CNCc2c[nH]c3ccccc23)cc(OC)c1	u	-84	u	n	n
Cc1ccc(S(=O)(=O)N[C@H](CNCc2ccccc2)C(C)C)cc1	x	n	x	x	x
O=S(=O)(c1ccc2c(c1)CCC2)N1CCNCC1	x	n	n	n	x
Cc1ccc(-n2ncc3c(=O)n(-c4cccc(C)c4)c(=O)[nH]c32)cc1	x	n	x	x	x
OCCN(Cc1ccccc1)CC(O)COc1ccc(-c2ccccc2)cc1 (configuration not stated)	u	-76	u	u	u
O=C(O)c1ccc(N2CCCCCC2)c(N2C(=O)c3ccccc3C2=O)c1	n	n	n	n	n
O=C(Nc1ccc(OC(F)F)c(Cl)c1)c1ccccn1	u	n	n	n	n
